The values below come from PubChem BioAssay (NCI).

Test systems include NCI-H23 lung; NCI-H226 lung; NCI-H322M lung; HOP-62 NSCLC; NCI-H460 lung; HOP-92 NSCLC; NCI-H522 lung; A549/ATCC NSCLC; 786-0 renal; COLO 205 colon; DU-145 prostate; K-562 leukemia; MALME-3M melanoma; MDA-MB-231 breast; RXF 393 renal; SF-268 CNS; SF-295 CNS; SF-539 CNS; UACC-257 melanoma; M14 melanoma.
Common to all, as to assay: NCI-60 one-dose screen, 48 h (100 = growth as untreated, 0 = no growth, -100 = all killed)
Common to all, as to conditions: 10 µM unless noted

This is part of a sample that, as a whole, favours compounds with a hit. Of some 83,000 tested, about 20% had one in any assay.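 Values shown are percent growth following 48 h exposure of cells in 96-well plates to a single concentration of compound; below 10 was considered active.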 Unmarked numbers belong to inactive results. Calls of active or inactive are those of the source.

Consider `C=CC(=O)N1CCC[C@@H](n2nc(-c3ccc(Oc4ccccc4)cc3)c3c(N)ncnc32)C1`, for which the growth was 95.3% in the test on NCI-H23 lung; 45% with NCI-H226 lung; -1.22% (active) with NCI-H322M lung; 73.1% with HOP-62 NSCLC; 90% in the test with NCI-H460 lung; 28.3% in the test with HOP-92 NSCLC. For the same molecule, the growth was 1.41% (active) in the test on NCI-H522 lung; 46.6% in the test with A549/ATCC NSCLC; 30.4% with 786-0 renal; 61.3% with COLO 205 colon; 47.9% with DU-145 prostate; 8.51% (active) in the test on K-562 leukemia. Also, the growth is 86.8% in the test on MALME-3M melanoma; 56.4% in the test on MDA-MB-231 breast; 11% in the test with RXF 393 renal; 42% with SF-268 CNS; 60.7% in the test with SF-295 CNS; 32.9% in the test with SF-539 CNS. For the same molecule, the growth was 26.4% with UACC-257 melanoma and 41.9% in the test with M14 melanoma.

For the molecule `CNC(=O)c1c(C)oc2cc(Oc3ncnc4cc(OC)c(OC)cc34)ccc12`, the growth with NCI-H23 lung was 93.8%; in the test with NCI-H226 lung, 59.4%; in the test with NCI-H322M lung it was 93.9%; in the test with HOP-62 NSCLC it was 82.9%; in the test with NCI-H460 lung it was 106%; in the test on HOP-92 NSCLC, 81.1%. The growth in the test with NCI-H522 lung was 89.5%; with A549/ATCC NSCLC, 81.1%; with 786-0 renal, 102%; in the test with COLO 205 colon it was 108%; in the test on DU-145 prostate it was 101%; with K-562 leukemia, 88.4%. Besides, the growth is 104% in the test with MALME-3M melanoma; 101% with MDA-MB-231 breast; 66.4% in the test with RXF 393 renal; 70.7% with SF-268 CNS; 96% with SF-295 CNS; 41.6% in the test with SF-539 CNS. For the same molecule, the growth is 86.6% in the test with UACC-257 melanoma and 98.2% with M14 melanoma.

As to `CCOc1cc2ncc(C#N)c(Nc3ccc(OCc4ccccn4)c(Cl)c3)c2cc1NC(=O)/C=C/CN(C)C`, the growth in the test on NCI-H23 lung is 39.9%; in the test with NCI-H226 lung it was 47.2%; in the test with NCI-H322M lung it was 0.942% (active); in the test on HOP-62 NSCLC, 38.6%; in the test on NCI-H460 lung it was -62.2% (active); in the test with HOP-92 NSCLC it was 39.3%. Further, the growth with NCI-H522 lung was 6.98% (active); with A549/ATCC NSCLC it was 22.3%; with 786-0 renal, -74.7% (active); in the test with COLO 205 colon, 27.4%; in the test on DU-145 prostate, 4.49% (active); in the test with K-562 leukemia it was -47.5% (active). Moreover, the growth in the test on MALME-3M melanoma is -72.3% (active); in the test on MDA-MB-231 breast, -40% (active); in the test with RXF 393 renal, -77.4% (active); in the test with SF-268 CNS, -36.7% (active); with SF-295 CNS, 54.1%; with SF-539 CNS, 22%. Moreover, the growth in the test with UACC-257 melanoma is 52.8%; with M14 melanoma it was -82.4% (active).

`NC1(c2ccc(-c3nc4ccn5c(=O)[nH]nc5c4cc3-c3ccccc3)cc2)CCC1`: the growth was 73.5% in the test with NCI-H23 lung; 67.7% in the test on NCI-H226 lung; 59.2% in the test on NCI-H322M lung; 50.3% in the test on HOP-62 NSCLC; 23.6% with NCI-H460 lung; 23.2% in the test with HOP-92 NSCLC. Also, the growth in the test with NCI-H522 lung was 5.02% (active); with A549/ATCC NSCLC it was 32.8%; in the test on 786-0 renal it was 9.74% (active); in the test with COLO 205 colon, -19.8% (active); in the test on DU-145 prostate, 60.9%; in the test with K-562 leukemia, -16.8% (active). In addition, the growth with MALME-3M melanoma is -70.8% (active); with MDA-MB-231 breast it was 37.4%; with RXF 393 renal, -21.7% (active); with SF-268 CNS it was 52.3%; in the test with SF-295 CNS it was -65.5% (active); in the test with SF-539 CNS, -80.9% (active). Moreover, the growth was -67.6% (active) in the test with UACC-257 melanoma and -66.5% (active) in the test on M14 melanoma.

As for `COC(=O)N[C@@H](C)CNc1nccc(-c2cn(C(C)C)nc2-c2cc(Cl)cc(NS(C)(=O)=O)c2F)n1`, the growth was 59.2% with NCI-H23 lung; 94.9% in the test with NCI-H226 lung; 78.7% in the test with NCI-H322M lung; 72.7% in the test on HOP-62 NSCLC; 91.2% in the test on NCI-H460 lung; 49.7% in the test on HOP-92 NSCLC. Further, the growth in the test with NCI-H522 lung is 44.2%; in the test on A549/ATCC NSCLC, 53.4%; with 786-0 renal, 48.6%; in the test with COLO 205 colon, 4.94% (active); with DU-145 prostate it was 79.6%; with K-562 leukemia, 69.4%. The growth in the test on MALME-3M melanoma is 1.63% (active); in the test with MDA-MB-231 breast it was 61%; in the test with RXF 393 renal it was 42.7%; in the test on SF-268 CNS, 82.2%; in the test on SF-295 CNS, 103%; in the test on SF-539 CNS, 91.2%. For the same molecule, the growth is -25.8% (active) with UACC-257 melanoma and 3.81% (active) in the test on M14 melanoma.

`COc1cc2cc(NCc3ccc(Cl)cc3)nc(C)c2cc1OC`: the growth in the test with NCI-H23 lung was 23.7%; in the test with NCI-H226 lung it was 35.5%; in the test on NCI-H322M lung, 44.6%; with HOP-62 NSCLC, 56.5%; in the test on NCI-H460 lung, 22.6%; with HOP-92 NSCLC it was 36.3%. The growth is 45.7% in the test with NCI-H522 lung; 39.8% in the test with A549/ATCC NSCLC; 28.2% in the test on 786-0 renal; 26.5% with COLO 205 colon; 49% with DU-145 prostate; 9.09% (active) with K-562 leukemia. For the same molecule, the growth in the test on MALME-3M melanoma was 88.3%; in the test with MDA-MB-231 breast, 42.1%; in the test with RXF 393 renal it was 48.5%; in the test on SF-268 CNS, 43.7%; in the test with SF-295 CNS, 34.4%; in the test with SF-539 CNS, -14.9% (active). The results for the growth in the test with UACC-257 melanoma and in the test on M14 melanoma were 64.2% and 19.3%, respectively.

As for `C[C@@]1(C(=O)Nc2ccc(F)nc2)CCCN1c1nc(Nc2cc(C3CC3)[nH]n2)c2cccn2n1`, the growth was 20.5% with NCI-H23 lung; 30.1% with NCI-H226 lung; 15.3% in the test with NCI-H322M lung; 11.3% with HOP-62 NSCLC; 14.5% with NCI-H460 lung; -45.5% (active) in the test with HOP-92 NSCLC. Besides, the growth in the test with NCI-H522 lung was 40.9%; in the test with A549/ATCC NSCLC, 21.9%; in the test with 786-0 renal, 5.48% (active); in the test with COLO 205 colon, -49.3% (active); in the test with DU-145 prostate it was 38.9%; with K-562 leukemia, 27.3%. Moreover, the growth with MALME-3M melanoma is 55.3%; in the test on MDA-MB-231 breast, 20.7%; in the test with RXF 393 renal, -45.9% (active); in the test on SF-268 CNS it was 15.5%; in the test with SF-295 CNS, -13.2% (active); in the test on SF-539 CNS, 16.3%. Further, the growth was 22.1% in the test with UACC-257 melanoma and 21.6% in the test on M14 melanoma.

As for `N#Cc1ccc(-n2nnc3ccccc32)cc1C#N`, the growth with NCI-H23 lung was 94%; with NCI-H226 lung, 96.7%; in the test with NCI-H322M lung it was 111%; with HOP-62 NSCLC it was 94.6%; in the test with NCI-H460 lung, 107%; in the test on HOP-92 NSCLC, 103%. Further, the growth in the test on NCI-H522 lung was 88.1%; with A549/ATCC NSCLC, 87.2%; in the test with 786-0 renal, 99.5%; with COLO 205 colon it was 104%; with DU-145 prostate, 93.5%; in the test with K-562 leukemia, 93%. The growth with MALME-3M melanoma is 96.6%; with MDA-MB-231 breast, 111%; in the test on RXF 393 renal it was 100%; in the test with SF-268 CNS, 105%; in the test on SF-295 CNS it was 91.5%; in the test on SF-539 CNS it was 101%. Besides, the growth was 89.4% in the test with UACC-257 melanoma and 106% with M14 melanoma.
